# Test results reported in article PMC7862700, “An all-to-all approach to the identification of sequence-specific readers for epigenetic DNA modifications on cytosine”.
# Assays:
# Test in all cases: DAPPL (digital affinity profiling via proximity ligation, sequencing); 10 mM Tris-HCl pH 7.5, 50 mM NaCl, 1 mM DTT, 4% glycerol, room temperature, 30 min; GST-TFs on glutathione beads, 16-mer random dsDNA library, 0.1% formaldehyde crosslink after washing; high values mean tight binding
# FEV = biological target: T1, FEV (Homo sapiens, UniProt Q99581 1-238); conditions: protein: recombinant; tags: N-terminal GST; dsDNA, one strand shown
# T1 sequence: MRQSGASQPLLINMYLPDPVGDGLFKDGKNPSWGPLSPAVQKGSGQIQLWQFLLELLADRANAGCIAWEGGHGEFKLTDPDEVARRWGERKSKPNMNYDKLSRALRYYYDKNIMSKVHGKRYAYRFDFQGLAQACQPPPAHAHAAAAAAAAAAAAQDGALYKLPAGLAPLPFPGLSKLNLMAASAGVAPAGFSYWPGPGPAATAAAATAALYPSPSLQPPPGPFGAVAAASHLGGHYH
# Outline: (§1)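 Binding signal is each hexamer's read frequency for a factor divided by its frequency in the tag-only sample. The factors were GST-fused human transcription factors from yeast, captured on glutathione beads, DNA-barcoded and pooled with that sample. Pools were incubated with 200 nmole of a random double-stranded 16-mer DNA library in Tris/NaCl/DTT/glycerol buffer at room temperature for 30 min, then washed, crosslinked with 0.1% formaldehyde, proximity-ligated with BsaI/T4 ligase (1 h, 37 °C), PCR-amplified and sequenced on an Illumina NextSeq500.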
# ETV5 = ETV5 (Homo sapiens, UniProt P41161 1-510); conditions: protein: recombinant; tags: N-terminal GST; dsDNA, one strand shown
# Outline: as §1
# HSF1 = HSF1 (Homo sapiens, UniProt Q00613 1-529); conditions: protein: recombinant; tags: N-terminal GST; chain copies: 3; dsDNA, one strand shown
# Outline: as §1
# SPIC = biological target: T2, SPIC (Homo sapiens, UniProt Q8N5J4 1-248); conditions: protein: recombinant; tags: N-terminal GST; dsDNA, one strand shown
# T2 sequence: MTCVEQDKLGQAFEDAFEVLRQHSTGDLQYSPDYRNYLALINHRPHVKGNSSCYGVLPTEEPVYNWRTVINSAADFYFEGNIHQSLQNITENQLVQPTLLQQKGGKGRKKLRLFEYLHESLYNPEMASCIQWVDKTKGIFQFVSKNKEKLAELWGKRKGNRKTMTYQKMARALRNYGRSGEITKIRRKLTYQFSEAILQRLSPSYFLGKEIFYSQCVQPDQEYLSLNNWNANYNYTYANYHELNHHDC
# Outline: as §1
# ELF4 = ELF4 (Homo sapiens, UniProt Q99607 1-663); conditions: protein: recombinant; tags: N-terminal GST; dsDNA, one strand shown
# Outline: as §1
# ELK4 = biological target: T3, ELK4 (Homo sapiens, UniProt P28324-2 1-405); conditions: protein: recombinant; tags: N-terminal GST; dsDNA, one strand shown
# T3 sequence: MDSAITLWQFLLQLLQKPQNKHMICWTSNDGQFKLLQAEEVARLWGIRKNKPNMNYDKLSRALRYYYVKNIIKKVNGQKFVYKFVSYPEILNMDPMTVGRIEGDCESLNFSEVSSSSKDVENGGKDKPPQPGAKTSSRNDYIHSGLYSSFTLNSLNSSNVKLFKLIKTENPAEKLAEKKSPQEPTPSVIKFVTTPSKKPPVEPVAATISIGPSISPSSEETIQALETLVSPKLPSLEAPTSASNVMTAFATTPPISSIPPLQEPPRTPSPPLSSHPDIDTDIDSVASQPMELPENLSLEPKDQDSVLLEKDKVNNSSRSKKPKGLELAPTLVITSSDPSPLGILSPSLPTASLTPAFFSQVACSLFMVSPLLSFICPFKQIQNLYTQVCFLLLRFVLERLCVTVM
# Outline: as §1
# ETV2 = biological target: T4, ETV2 (Homo sapiens, UniProt O00321 1-342); conditions: protein: recombinant; tags: N-terminal GST; dsDNA, one strand shown
# T4 sequence: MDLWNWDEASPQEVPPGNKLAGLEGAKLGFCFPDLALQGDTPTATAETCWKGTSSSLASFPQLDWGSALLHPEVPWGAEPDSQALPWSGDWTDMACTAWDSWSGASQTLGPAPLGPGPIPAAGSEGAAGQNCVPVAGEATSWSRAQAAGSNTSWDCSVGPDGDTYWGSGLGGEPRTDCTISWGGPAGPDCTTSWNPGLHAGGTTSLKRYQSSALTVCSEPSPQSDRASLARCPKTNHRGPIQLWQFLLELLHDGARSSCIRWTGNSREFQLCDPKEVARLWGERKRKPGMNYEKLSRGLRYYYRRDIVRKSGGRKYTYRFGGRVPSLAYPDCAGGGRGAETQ
# Outline: as §1
# ELF3 = biological target: T5, ELF3 (Homo sapiens, UniProt P78545 1-371); conditions: protein: recombinant; tags: N-terminal GST; dsDNA, one strand shown
# T5 sequence: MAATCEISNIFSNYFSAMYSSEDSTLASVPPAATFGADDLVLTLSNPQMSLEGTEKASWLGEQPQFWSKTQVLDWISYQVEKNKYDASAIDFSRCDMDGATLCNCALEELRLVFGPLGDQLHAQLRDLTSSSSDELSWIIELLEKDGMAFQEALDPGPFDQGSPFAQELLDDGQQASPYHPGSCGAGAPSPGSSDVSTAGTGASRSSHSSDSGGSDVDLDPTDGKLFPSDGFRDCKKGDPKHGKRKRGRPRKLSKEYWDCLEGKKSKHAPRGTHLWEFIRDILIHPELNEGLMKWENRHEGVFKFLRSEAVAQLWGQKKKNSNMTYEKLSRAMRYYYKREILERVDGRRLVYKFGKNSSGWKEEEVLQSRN
# Outline: as §1
# CRX = CRX (Homo sapiens, UniProt O43186 1-299); conditions: protein: recombinant; tags: N-terminal GST; dsDNA, one strand shown
# Outline: as §1
# ETV1 = ETV1 (Homo sapiens, UniProt P50549 1-477); conditions: protein: recombinant; tags: N-terminal GST; dsDNA, one strand shown
# Outline: as §1
# ERF = biological target: T6, ERF (Homo sapiens, UniProt P50548 1-548); conditions: protein: recombinant; tags: N-terminal GST; dsDNA, one strand shown
# T6 sequence: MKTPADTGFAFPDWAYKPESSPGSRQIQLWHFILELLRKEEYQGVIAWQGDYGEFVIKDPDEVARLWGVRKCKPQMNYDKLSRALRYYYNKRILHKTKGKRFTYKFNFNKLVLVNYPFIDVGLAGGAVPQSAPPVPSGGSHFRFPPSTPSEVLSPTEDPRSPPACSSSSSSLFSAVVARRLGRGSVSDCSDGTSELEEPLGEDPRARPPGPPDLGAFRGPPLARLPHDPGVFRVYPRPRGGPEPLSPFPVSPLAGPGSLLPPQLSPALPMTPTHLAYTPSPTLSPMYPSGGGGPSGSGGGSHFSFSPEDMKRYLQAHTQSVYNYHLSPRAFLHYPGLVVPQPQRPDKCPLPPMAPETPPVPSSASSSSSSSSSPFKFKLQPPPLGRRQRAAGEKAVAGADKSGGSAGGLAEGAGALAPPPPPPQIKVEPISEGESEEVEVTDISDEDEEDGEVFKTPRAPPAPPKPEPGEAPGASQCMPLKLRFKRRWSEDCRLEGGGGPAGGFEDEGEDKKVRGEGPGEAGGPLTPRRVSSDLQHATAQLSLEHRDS
# Outline: as §1
# ETV3L = biological target: T7, ETV3L (Homo sapiens, UniProt Q6ZN32 1-361); conditions: protein: recombinant; tags: N-terminal GST; dsDNA, one strand shown
# T7 sequence: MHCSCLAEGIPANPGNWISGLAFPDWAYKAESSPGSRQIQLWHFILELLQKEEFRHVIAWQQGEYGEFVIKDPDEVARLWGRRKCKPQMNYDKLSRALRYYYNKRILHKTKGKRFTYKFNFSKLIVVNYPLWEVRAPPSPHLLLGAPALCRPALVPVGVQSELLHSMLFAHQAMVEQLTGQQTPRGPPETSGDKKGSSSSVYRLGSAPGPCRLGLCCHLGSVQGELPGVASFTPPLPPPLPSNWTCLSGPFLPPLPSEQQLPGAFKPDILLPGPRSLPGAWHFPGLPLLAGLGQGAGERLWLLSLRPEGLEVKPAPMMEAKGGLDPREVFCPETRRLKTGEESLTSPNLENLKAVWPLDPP
# Outline: as §1
# ETS2 = biological target: T8, ETS2 (Homo sapiens, UniProt P15036 1-469); conditions: protein: recombinant; tags: N-terminal GST; dsDNA, one strand shown
# T8 sequence: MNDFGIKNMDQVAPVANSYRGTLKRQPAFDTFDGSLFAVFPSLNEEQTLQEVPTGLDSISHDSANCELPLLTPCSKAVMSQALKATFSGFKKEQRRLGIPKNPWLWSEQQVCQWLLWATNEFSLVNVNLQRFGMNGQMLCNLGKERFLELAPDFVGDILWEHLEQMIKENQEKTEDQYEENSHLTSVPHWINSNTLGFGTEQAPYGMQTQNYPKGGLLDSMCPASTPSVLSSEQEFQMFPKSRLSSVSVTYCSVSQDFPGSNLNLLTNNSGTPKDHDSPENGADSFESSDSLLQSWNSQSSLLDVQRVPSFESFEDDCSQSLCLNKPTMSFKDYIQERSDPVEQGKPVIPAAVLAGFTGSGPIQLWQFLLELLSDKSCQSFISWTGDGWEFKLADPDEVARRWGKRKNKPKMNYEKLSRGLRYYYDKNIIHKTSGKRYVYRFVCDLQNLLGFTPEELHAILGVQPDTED
# Outline: as §1
# SPDEF = biological target: T9, SPDEF (Homo sapiens, UniProt O95238 1-335); conditions: protein: recombinant; tags: N-terminal GST; dsDNA, one strand shown
# T9 sequence: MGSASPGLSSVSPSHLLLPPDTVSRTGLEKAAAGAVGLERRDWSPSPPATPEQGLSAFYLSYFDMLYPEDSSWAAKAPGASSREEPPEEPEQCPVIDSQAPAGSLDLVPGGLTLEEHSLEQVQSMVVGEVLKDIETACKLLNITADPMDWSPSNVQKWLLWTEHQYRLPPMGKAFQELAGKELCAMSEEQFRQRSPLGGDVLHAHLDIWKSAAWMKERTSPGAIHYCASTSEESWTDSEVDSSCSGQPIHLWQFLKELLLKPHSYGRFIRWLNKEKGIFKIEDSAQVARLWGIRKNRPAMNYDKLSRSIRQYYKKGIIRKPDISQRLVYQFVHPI
# Outline: as §1
# ETV7 = biological target: T10, ETV7 (Homo sapiens, UniProt Q9Y603 1-341); conditions: protein: recombinant; tags: N-terminal GST; dsDNA, one strand shown
# T10 sequence: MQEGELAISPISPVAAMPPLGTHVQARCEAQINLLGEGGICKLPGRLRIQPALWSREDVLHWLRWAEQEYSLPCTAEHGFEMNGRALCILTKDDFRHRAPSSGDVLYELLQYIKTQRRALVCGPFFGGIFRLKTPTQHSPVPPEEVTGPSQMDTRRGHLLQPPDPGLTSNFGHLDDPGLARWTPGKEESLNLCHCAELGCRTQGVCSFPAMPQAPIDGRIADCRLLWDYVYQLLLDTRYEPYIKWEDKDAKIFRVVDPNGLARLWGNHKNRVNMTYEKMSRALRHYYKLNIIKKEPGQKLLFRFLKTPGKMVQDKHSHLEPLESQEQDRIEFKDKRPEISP
# Outline: as §1
# ELF5 = biological target: T11, ELF5 (Homo sapiens, UniProt Q9UKW6-2 1-255); conditions: protein: recombinant; tags: N-terminal GST; dsDNA, one strand shown
# T11 sequence: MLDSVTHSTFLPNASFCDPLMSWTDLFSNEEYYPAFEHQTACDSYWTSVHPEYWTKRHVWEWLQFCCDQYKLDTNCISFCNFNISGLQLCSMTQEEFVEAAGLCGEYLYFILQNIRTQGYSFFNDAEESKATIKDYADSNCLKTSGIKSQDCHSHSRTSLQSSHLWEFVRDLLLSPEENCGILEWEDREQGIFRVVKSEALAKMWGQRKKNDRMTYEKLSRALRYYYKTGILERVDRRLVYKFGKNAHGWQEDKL
# Outline: as §1
# ETV3 = biological target: T12, ETV3 (Homo sapiens, UniProt P41162-2 1-143); conditions: protein: recombinant; tags: N-terminal GST; dsDNA, one strand shown
# T12 sequence: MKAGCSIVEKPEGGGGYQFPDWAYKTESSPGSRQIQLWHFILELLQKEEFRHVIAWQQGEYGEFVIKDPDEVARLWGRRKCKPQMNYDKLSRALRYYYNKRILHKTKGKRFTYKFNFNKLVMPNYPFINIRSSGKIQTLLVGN
# Outline: as §1
# ETV6 = ETV6 (Homo sapiens, UniProt P41212 1-452); conditions: protein: recombinant; tags: N-terminal GST; dsDNA, one strand shown
# Outline: as §1
# CRX, sequence (O43186 whole entry): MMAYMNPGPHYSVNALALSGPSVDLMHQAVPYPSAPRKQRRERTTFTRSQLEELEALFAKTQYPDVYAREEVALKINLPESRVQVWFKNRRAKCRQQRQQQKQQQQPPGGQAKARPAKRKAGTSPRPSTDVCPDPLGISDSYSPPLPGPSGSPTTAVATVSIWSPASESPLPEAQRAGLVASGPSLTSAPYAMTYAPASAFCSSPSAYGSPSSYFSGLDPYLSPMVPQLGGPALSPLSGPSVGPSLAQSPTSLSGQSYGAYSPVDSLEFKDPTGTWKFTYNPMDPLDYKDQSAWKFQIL
# ETV5, sequence (P41161 whole entry): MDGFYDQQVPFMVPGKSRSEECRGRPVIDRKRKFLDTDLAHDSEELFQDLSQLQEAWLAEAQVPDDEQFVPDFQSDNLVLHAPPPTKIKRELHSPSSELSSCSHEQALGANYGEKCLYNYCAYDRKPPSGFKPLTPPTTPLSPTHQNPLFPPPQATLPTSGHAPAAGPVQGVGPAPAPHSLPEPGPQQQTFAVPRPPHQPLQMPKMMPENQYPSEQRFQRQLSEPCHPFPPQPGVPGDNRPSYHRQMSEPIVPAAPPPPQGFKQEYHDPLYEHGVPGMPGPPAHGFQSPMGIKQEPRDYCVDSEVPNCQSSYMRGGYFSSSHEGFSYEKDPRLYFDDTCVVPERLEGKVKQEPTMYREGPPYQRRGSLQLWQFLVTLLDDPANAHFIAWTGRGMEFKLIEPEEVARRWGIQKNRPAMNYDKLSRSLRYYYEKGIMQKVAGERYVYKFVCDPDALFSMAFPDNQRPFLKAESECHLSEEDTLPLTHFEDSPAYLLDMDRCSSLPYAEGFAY
# ETV6, sequence (P41212 whole entry): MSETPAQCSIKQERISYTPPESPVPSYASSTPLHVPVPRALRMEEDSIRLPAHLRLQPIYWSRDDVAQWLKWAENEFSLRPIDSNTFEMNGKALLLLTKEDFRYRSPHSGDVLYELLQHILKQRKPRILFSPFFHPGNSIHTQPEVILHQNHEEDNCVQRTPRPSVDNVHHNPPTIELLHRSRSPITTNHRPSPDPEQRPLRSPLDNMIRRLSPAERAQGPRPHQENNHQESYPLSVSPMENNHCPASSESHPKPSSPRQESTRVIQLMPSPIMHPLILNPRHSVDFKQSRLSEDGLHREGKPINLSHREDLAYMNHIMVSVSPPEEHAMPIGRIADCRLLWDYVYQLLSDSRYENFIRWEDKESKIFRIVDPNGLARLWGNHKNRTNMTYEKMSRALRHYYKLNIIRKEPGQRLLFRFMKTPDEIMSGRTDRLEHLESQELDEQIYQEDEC
# ETV1, sequence (P50549 whole entry): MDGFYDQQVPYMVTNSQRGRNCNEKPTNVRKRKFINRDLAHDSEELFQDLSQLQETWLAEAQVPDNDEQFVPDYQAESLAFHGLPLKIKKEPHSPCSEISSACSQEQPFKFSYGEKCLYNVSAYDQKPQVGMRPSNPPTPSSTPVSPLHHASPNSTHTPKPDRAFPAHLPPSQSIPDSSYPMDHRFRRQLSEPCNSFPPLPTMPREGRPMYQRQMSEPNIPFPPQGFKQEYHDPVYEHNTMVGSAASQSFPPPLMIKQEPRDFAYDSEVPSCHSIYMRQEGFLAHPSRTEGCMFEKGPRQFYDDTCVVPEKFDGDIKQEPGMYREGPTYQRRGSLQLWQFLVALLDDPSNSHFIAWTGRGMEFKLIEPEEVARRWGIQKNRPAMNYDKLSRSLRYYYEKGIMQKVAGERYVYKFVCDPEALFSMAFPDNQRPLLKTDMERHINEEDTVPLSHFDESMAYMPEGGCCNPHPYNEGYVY
# HSF1, sequence (Q00613 whole entry): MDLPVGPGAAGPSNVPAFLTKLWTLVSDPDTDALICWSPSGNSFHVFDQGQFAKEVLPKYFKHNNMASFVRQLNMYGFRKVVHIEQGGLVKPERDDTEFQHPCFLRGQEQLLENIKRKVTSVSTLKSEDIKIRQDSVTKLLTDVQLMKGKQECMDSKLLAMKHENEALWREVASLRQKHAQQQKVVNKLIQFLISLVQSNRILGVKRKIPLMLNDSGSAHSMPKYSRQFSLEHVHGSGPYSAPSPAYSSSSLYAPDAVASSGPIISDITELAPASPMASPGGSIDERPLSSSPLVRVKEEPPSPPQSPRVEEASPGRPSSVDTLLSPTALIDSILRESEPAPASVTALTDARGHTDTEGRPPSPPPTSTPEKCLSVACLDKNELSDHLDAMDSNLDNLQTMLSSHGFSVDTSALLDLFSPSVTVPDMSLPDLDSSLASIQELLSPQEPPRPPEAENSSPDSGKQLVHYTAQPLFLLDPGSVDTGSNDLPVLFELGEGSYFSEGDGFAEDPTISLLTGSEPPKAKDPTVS
# ELF4, sequence (Q99607 whole entry): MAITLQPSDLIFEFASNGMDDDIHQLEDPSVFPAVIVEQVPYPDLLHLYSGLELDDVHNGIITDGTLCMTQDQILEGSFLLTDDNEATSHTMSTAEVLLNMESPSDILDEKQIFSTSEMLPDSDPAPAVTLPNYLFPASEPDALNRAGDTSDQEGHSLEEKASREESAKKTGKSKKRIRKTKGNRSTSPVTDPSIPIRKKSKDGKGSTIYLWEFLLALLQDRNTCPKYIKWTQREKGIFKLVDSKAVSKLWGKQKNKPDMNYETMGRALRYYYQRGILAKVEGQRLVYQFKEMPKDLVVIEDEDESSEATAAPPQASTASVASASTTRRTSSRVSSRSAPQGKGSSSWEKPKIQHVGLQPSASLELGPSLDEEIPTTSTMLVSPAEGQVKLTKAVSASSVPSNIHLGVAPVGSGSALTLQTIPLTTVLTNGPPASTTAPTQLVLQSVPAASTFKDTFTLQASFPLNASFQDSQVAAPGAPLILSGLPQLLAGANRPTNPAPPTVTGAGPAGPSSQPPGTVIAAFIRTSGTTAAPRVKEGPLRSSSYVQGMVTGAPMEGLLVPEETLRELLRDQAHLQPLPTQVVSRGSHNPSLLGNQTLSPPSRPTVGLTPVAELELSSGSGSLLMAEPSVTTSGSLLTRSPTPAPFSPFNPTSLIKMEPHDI
sequence,measurement,setting,value
TTTGGA,binding signal,FEV,"1.2 fold enrichment (6-mer frequency, TF over GST control)"
same,binding signal,ETV5,"1.21 fold enrichment (6-mer frequency, TF over GST control)"
same,binding signal,HSF1,"1.48 fold enrichment (6-mer frequency, TF over GST control)"
same,binding signal,SPIC,"1.28 fold enrichment (6-mer frequency, TF over GST control)"
same,binding signal,ELF4,"1.12 fold enrichment (6-mer frequency, TF over GST control)"
same,binding signal,ELK4,"1.14 fold enrichment (6-mer frequency, TF over GST control)"
same,binding signal,ETV2,"1.22 fold enrichment (6-mer frequency, TF over GST control)"
same,binding signal,ELF3,"1.13 fold enrichment (6-mer frequency, TF over GST control)"
same,binding signal,CRX,"1.48 fold enrichment (6-mer frequency, TF over GST control)"
same,binding signal,ETV1,"1.24 fold enrichment (6-mer frequency, TF over GST control)"
same,binding signal,ERF,"1.2 fold enrichment (6-mer frequency, TF over GST control)"
same,binding signal,ETV3L,"1.21 fold enrichment (6-mer frequency, TF over GST control)"
same,binding signal,ETS2,"1.19 fold enrichment (6-mer frequency, TF over GST control)"
same,binding signal,SPDEF,"1.23 fold enrichment (6-mer frequency, TF over GST control)"
same,binding signal,ETV7,"1.3 fold enrichment (6-mer frequency, TF over GST control)"
same,binding signal,ELF5,"1.15 fold enrichment (6-mer frequency, TF over GST control)"
same,binding signal,ETV3,"1.19 fold enrichment (6-mer frequency, TF over GST control)"
same,binding signal,ETV6,"1.15 fold enrichment (6-mer frequency, TF over GST control)"
